This note sets out measurements from PubChem BioAssay AID2284067 (EPA ToxCast).

Activity calls are given as the source filed them. The calls were made as follows: active = hit-call score of the fitted dose curve at least 0.9, where 1 is the maximum; inactive = score below 0.9.

The experiment deals with human DYRK1A CMGC Kinase, DYRK1A (gene 1859) (UniProt Q13627). Kind of experiment: ERF_FR_ENZ_hDYRK1A: Eurofins (ERF) Enzymatic Radiometric [Km ATP] KinaseProfiler LeadHunter Assay for human DYRK1A CMGC Kinase. The method, then:
ERF_FR_ENZ_hDYRK1A is a biochemical, single-readout assay that uses extracted gene-proteins in a cell-free assay. Measurements were taken 0.5 hour after chemical dosing in a 96-well plate. See DYRK1A Human CMGC Kinase Enzymatic LANCE Assay [Km ATP], Cerep.ERF_FR_ENZ_hDYRK1A is an assay component calculated from the ERF_FR_ENZ_hDYRK1A assay. It is designed to measure enzyme activity using a type of enzyme reporter as detected by fluorescence intensity with LANCE technology.Data from the assay component ERF_FR_ENZ_hDYRK1A was analyzed at the assay endpoint, ERF_FR_ENZ_hDYRK1A, in the positive analysis fitting direction relative to DMSO as the negative control and baseline of activity. Using a type of enzyme reporter, loss-of-signal activity can be used to understand changes in enzymatic activity as they relate to gene DYRK1A. To generalize the intended target to other relatable targets, this assay endpoint is annotated to the kinase intended target family, where the subfamily is serine/threonine kinase.
DYRK1A (h) is incubated with 8 mM MOPS pH 7.0, 0.2 mM EDTA, 50 uM […], 10 mM MgAcetate and [gamma-33P]-ATP (specific activity and concentration as required). The reaction is initiated by the addition of the Mg/ATP mix. After incubation for 40 minutes at room temperature, the reaction is stopped by the addition of phosphoric acid to […] a concentration of 0.5%. […]
Take `O=C(/C=C/c1ccc(O)cc1)CC(=O)/C=C/c1ccc(O)cc1`: the concentration at half-maximal activity (AC50) is 128 nM (active).

For orientation: AC50 means the concentration giving half of the maximal activity seen.
